Here are results for 24 molecules from PubChem BioAssay AID1347171 (National Center for Advancing Translational Sciences (NCATS), 2019).

Structures are written as SMILES. Results filed as inconclusive are left out. Entries that show only a call come without a potency. Active and inactive are the calls of the source. The call rests on the fitted dose curve; in most records, active means well fitted inhibition curve with a large enough effect; inconclusive means small, poorly fitted or top-dose-only effect; inactive means no such curve, though single readings can be large or run the other way.

This experiment can be described thus: Orthogonal mCherry assay for qRT-PCR qHTS of selected Zika virus inhibitors. To be noted: Vero cells, ZIKV-mCherry infection imaging, 48-72 h; series mostly up to 32.6 µM. An excerpt: Description: Assay Submitters (PI): Avindra Nath, Ph.D., National Institute of Neurological Disorders and Stroke (NINDS), Bethesda, MD Radhakrishnan Padmanabhan, Ph.D., Georgetown University (GU), Washington D.C. Zika Virus causes congenital defects, including microcephaly and is associated with Guillain-Barre syndrome, eningoencephalitis and myelitis in infected adult. […] Using a target-based approach, we hope to establish a screening paradigm to uncover novel, cell-active NS2B-NS3 protease (Zika Virus) specific inhibitors from NCATS' collection of small molecules using qHTS. […] Four assay panel was created to identify potential Zika Virus inhibitors. Namely, (1) GU unlinked NS2B-NS3 AMC tagged protease qHTS, (2) GU unlinked NS2B-NS3 Rhodamine tagged protease qHTS, (3) NINDS linked NS2B-NS3 AMC tagged protease qHTS, (4) NINDS linked NS2B-NS3 Rhodamine tagged protease qHTS. Inhibitors of the Zika virus primary screens are confirmed using qRT-PCR secondary assays, mCherry orthogonal assay, and Vero cells viability counterscreen. Early Translation Branch (ETB) National Center for Advancing Translational Sciences (NCATS), Rockville, MD National Institute of Health (NIH), Bethesda, Maryland
384 well ZIKV-mCherry Assay: We have developed a new orthogonal imaging assay in 384-well plate format, which uses recombinant virus ZIKV-mCherry in Vero cells. Briefly, 30 microL of Vero cells derived from a green monkey cell line, were dispensed by Multidrop Dispenser into a clear solid bottom black 384 well plate (ultracarrier, Perkin Elmer LifeSciences) at a concentration of 5,000 cells per well. The plate was incubated overnight in a CO2 incubator at 37 degrees C. Compounds were delivered as a 126 nL DMSO solution by Kalypsys pintool transfer. Following compound transfer, 10 microL of ZIKV-mCherry was added at an MOI of 1 and incubated in a CO2 incubator for 48-72 hrs at 37 degrees C. After sufficient incubation of infected cells in test plates, 8 microL of 32% PFA was dispensed into assay plates to fix cells and incubated for 20 min at room temperature. Plates were washed 3 times with PBS using BioTek EL406 microplate washer/dispenser. After washing, 30 microL of PBS with 0.01% TX-100 containing Hoechst dye was dispensed into the each well of the plates for nuclear staining. 384-well plates were imaged on an automated, widefield high content imager (INCell 2200, GE Healthcare) using a 10x/0.45 NA lens and standard DAPI (nuclear stain) and mCherry (cy5) excitation and emission filters. The TIFFs were quantitated using the canned Multi Target Analysis protocol (GE Investigator Workstation software v3.7.2). Briefly, nuclei from the DAPI channel were identified using top hat segmentation and a sensitivity setting of 96 and minimum size area of 35 microm2. A recombinant Zika viral infection was monitored in the Cy5 channel (cells) using a 2 microm collar dilation from the nuclear bitmap. mCherry objects with an average nuclear RFU intensity above 450 (3 stdev above mean negative control wells) were considered "mcherry positive" and data was analyzed by percent infection rate.
For the molecule `Nc1ccn([C@@H]2O[C@H](CO)[C@@H](O)C2(F)F)c(=O)n1`, the Potency entry is “inactive”.
For `Cc1cc2c(C(C)C)c(O)c(O)c(C=O)c2c(O)c1-c1c(C)cc2c(C(C)C)c(O)c(O)c(C=O)c2c1O` the value was “inactive”.
For `CC(C)=CCc1c2c(c3occ(-c4ccc(O)c(O)c4)c(=O)c3c1O)C=CC(C)(C)O2` the value was “inactive”; for `Cc1cc(NC(=O)c2ccc(Cl)c(Cl)c2)ccc1-c1cc2ccccc2oc1=O`, “inactive”.
As for `Oc1cc2ccccc2c2ccccc12`, the entry is “inactive”; as for `COc1c(C)c2c(c(O)c1C/C=C(\C)CCC(=O)O)C(=O)OC2`, “inactive”; as for `O=C(Nc1ccc([N+](=O)[O-])cc1Cl)c1cc(Cl)ccc1O`, “inactive”.
For `Cc1ccc(-n2[nH]c(C)c(N=Nc3cccc(-c4cccc(C(=O)O)c4)c3O)c2=O)cc1C`, the Potency entry was “inactive”.
On to `CC(C)c1cc(C(C)C)c(CC(=O)NS(=O)(=O)Oc2c(C(C)C)cccc2C(C)C)c(C(C)C)c1`, for which the Potency entry is “inactive”.
As to `O=C1NC(=O)/C(=C/c2ccc3c(c2)OC(F)(F)O3)S1`, the Potency result is “inactive”.
As to `CC[C@H](C)[C@H]1O[C@]2(CC[C@@H]1C)C[C@@H]1C[C@@H](C/C=C(\C)[C@@H](O[C@H]3C[C@H](OC)[C@@H](O[C@H]4C[C@H](OC)[C@@H](O)[C@H](C)O4)[C@H](C)O3)[C@@H](C)/C=C/C=C3\CO[C@@H]4[C@H](O)C(C)=C[C@@H](C(=O)O1)[C@]34O)O2`, the Potency result is “inactive”.
As for `CC1=C(C(=O)OCc2ccccc2)C(c2ccc(-c3ccccc3)cc2)NC(=O)N1CCCCCC(=O)O` (centres undefined), the entry is “inactive”; as for `CC(C)c1onc(-c2c(Cl)cccc2Cl)c1COc1ccc(/C=C/c2cccc(C(=O)O)c2)c(Cl)c1`, 25.1 µM (active); as for `CC(C)c1ccc2c(c1)c(SC(C)(C)C)c(CC(C)(C)C(=O)O)n2Cc1ccc(Cl)cc1`, “inactive”.
Regarding `Oc1cccc(-c2c3nc(c(-c4cccc(O)c4)c4ccc([nH]4)c(-c4cccc(O)c4)c4nc(c(-c5cccc(O)c5)c5ccc2[nH]5)CC4)C=C3)c1`, the Potency is 7.08 µM (active).
Take `Cc1cccc(C)c1NS(=O)(=O)c1ccc(NS(=O)(=O)c2ccc3c(c2)OCCO3)cc1`: the Potency is 3.55 µM (active).
For `COc1cc2c(c(O)c1OC/C=C(\C)CC/C=C(/C)CCC=C(C)C)CN(C(CCC(=O)O)C(=O)O)C2=O` (centres undefined) the value was “inactive”.
With `COc1cccc(-n2nc(C(=O)O)cc2-c2ccc(C3CCCCC3)c(Cl)c2)c1`, the Potency was 25.1 µM (active).
For `Nc1ncnc2c([C@@H]3N[C@H](CO)[C@@H](O)[C@H]3O)c[nH]c12` the value was 14.1 µM (active); for `CN(Cc1ccc(C(=O)O)cc1)c1ccc(OCc2c(-c3c(Cl)cccc3Cl)noc2C2CC2)nc1C(F)(F)F`, 14.1 µM (active); for `CC1(C)CCC(CN2CCN(c3ccc(C(=O)NS(=O)(=O)c4ccc(NCC5CCOCC5)c([N+](=O)[O-])c4)c(Oc4cnc5[nH]ccc5c4)c3)CC2)=C(c2ccc(Cl)cc2)C1`, “inactive”.
In the case of `Cc1cc(C(C#N)c2ccc(Cl)cc2)c(Cl)cc1NC(=O)c1cc(I)cc(I)c1O` (centres undefined), the Potency entry was “inactive”.
As for `COc1ccc(NS(=O)(=O)c2ccc(NS(=O)(=O)c3ccc4c(c3)OCCO4)cc2)cc1`, the entry is “inactive”; as for `N#CC1C(=O)Nc2scc(-c3ccc(-c4ccccc4O)cc3)c2C1=O` (centres undefined), “inactive”.
